Common to all, as to assay: NCI-60 one-dose screen, 48 h (100 = growth as untreated, 0 = no growth, -100 = all killed)
Holding throughout (conditions): 10 µM unless noted

For test [1], the system named is MDA-MB-435 melanoma.
The subject of test [2] is SW-620 colon.
The test system of test [3] is MCF7 breast.
Test [4] has as its system HCT-116 colon.
In test [5] the test system is HCC-2998 colon.
The subject of test [6] is KM12 colon.
Test [7] concerns BT-549 breast.

The panel holds about 83,000 compounds, 20% with a hit somewhere; the sample as a whole holds those more often.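 The endpoint reported here, percent growth, reads 100 for growth as untreated, 0 for no net growth and -100 for all cells dead.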 A number with no mark means an inactive call. Active and inactive are the calls of the source. How the source made its calls: active means growth percent below 10; inactive means the rest.

Turning to `COc1ccc(C(=O)/C=C/c2cc3c(c(OC)c2)OCC(=O)N3)cc1`, the growth in test [1] was 26.2%; in test [2] it was 14.7%; in test [3], 31.5%; in test [4], 11.8%; in test [5] it was 67.9%; in test [6], 14.7%.
In the case of `CC(C)(C)CC(C)(C)Nc1c(-c2ccc(-c3ccccc3)cc2)nc2cnccn12`, the growth in test [7] was 95%; in test [2], 97.1%; in test [3], 82.3%; in test [4], 59.8%; in test [5] it was 93.7%; in test [6] it was 79.9%.
With `Clc1ccc2c(NCCCN3CCN(c4nc(N5CCOCC5)nc5ccccc45)CC3)ccnc2c1`, the growth is 59.3% in test [7]; -86.5% (active) in test [1]; -3.49% (active) in test [3]; -0.752% (active) in test [4]; -57.5% (active) in test [5]; 25% in test [6].
For `CC1(C)C(=O)/C(=C\c2cccnc2)C[C@]2(C)[C@H]3CC=C4[C@@H]5C[C@@](C)(C(=O)O)CC[C@]5(C)CC[C@@]4(C)[C@]3(C)CC[C@@H]12`, the growth is 96.6% in test [7]; 103% in test [1]; 107% in test [2]; 87.7% in test [3]; 108% in test [5]; 99.2% in test [6].
Take `COc1ccc(-c2nc3sc4c(c3c(=O)[nH]2)CCCC4)c2ccccc12`: the growth in test [1] was -70.3% (active); in test [2], 18.9%; in test [3] it was 9.63% (active); in test [4] it was 10.7%; in test [5], 12.3%; in test [6], 7.22% (active).
For `COc1ccc(NC(=O)C(=O)c2c[nH]c3ccc(F)cc23)cc1`, the growth was 95.5% in test [1]; 99.9% in test [2]; 86.3% in test [3]; 79.1% in test [4]; 109% in test [5]; 94.5% in test [6].
As for `Cc1nc2ccc(C(=O)NCc3cc(C(=O)O)c(C)o3)cc2nc1C`, the growth was 96.1% in test [7]; 96.2% in test [1]; 101% in test [3]; 95.5% in test [4]; 92.3% in test [6].
On to `COc1cc2oc(-c3cccc(C(=O)Nc4ccc(C)cc4)c3)cc(=O)c2c(OC)c1OC`, for which the growth in test [7] was 36.6%; in test [1], 27.9%; in test [2], 59.5%; in test [3], 24.5%; in test [5], 49.9%; in test [6], 33%.
In the case of `COc1ccc2c(c1)/C(=C\c1sc(=S)[nH]c1O)C(C(=O)O)=N2`, the growth in test [7] is 109%; in test [1], 100%; in test [3], 97.7%; in test [4], 99.6%; in test [5], 103%; in test [6], 99.6%.
In the case of `CS(=O)(=O)c1ccc(-c2nc3cc(Cl)ccc3n2CC(=O)NO)cc1`, the growth was 97.6% in test [7]; 96.2% in test [2]; 81.3% in test [3]; 103% in test [4]; 115% in test [5]; 93.9% in test [6].
Turning to `CCCCCCCSc1ccc(C(=O)O)cc1`, the growth is 112% in test [7]; 96% in test [1]; 105% in test [2]; 99.3% in test [4]; 114% in test [5]; 116% in test [6].
Consider `O=[N+]([O-])c1ccccc1C(O)Cc1ccc2ccccc2n1` (stereo not given), for which the growth in test [7] was 109%; in test [1], 103%; in test [3], 83.2%; in test [4], 93%; in test [5], 114%; in test [6], 87.6%.
As to `C[C@H]1[C@H](C)CC[C@]2(C(=O)N3CCN(C)CC3)CC[C@]3(C)C(=CC[C@@H]4[C@@]5(C)C/C(=C/c6cccnc6)C(=O)C(C)(C)[C@@H]5CC[C@]43C)[C@H]12`, the growth is -81.2% (active) in test [7]; -65.1% (active) in test [1]; -49.9% (active) in test [2]; -88.2% (active) in test [4]; -92.3% (active) in test [5]; -89.3% (active) in test [6].
For the molecule `O=C(NCc1cccnc1)c1cc(-c2csc3c(=O)cc(N4CCOCC4)oc23)cc2c1OCCO2`, the growth in test [7] was 54.3%; in test [2], 46.9%; in test [3] it was 8.29% (active); in test [4] it was 45.2%; in test [5] it was 41.8%; in test [6], 48.9%.
On to `Nc1c(C(=O)c2ccccc2)nnc2ncnn12`, for which the growth in test [1] is 110%; in test [2], 106%; in test [3], 97.2%; in test [4], 105%; in test [5] it was 97.6%; in test [6] it was 105%.
On to `COc1ccc(OC)c(Nc2nc3nonc3nc2Nc2cc(OC)ccc2OC)c1`, for which the growth is 43.1% in test [1]; 57.3% in test [2]; 65.7% in test [3]; 17.6% in test [4]; 56.7% in test [5]; 67.4% in test [6].
For the molecule `O=C(Nc1cccc2[nH]c(C(F)(F)F)nc12)c1cc(Cl)ccc1Cl`, the growth in test [1] is 33.3%; in test [2] it was 42.4%; in test [4], 25.7%; in test [5], 33.8%; in test [6], 20%.
On to `CO[C@H]1/C=C/O[C@@]2(C)Oc3c(C)c(O)c4c(c3C2=O)C(=O)C(/C=N/N(c2ccccc2)c2ccccc2)=C(NC(=O)/C(C)=C\C=C\[C@H](C)[C@H](O)[C@@H](C)[C@@H](O)[C@@H](C)[C@H](OC(C)=O)[C@@H]1C)C4=O`, for which the growth was -17.4% (active) in test [1]; 2.54% (active) in test [3]; 0.555% (active) in test [4]; -70.4% (active) in test [5]; -23.9% (active) in test [6].

For the origin of these results see PubChem BioAssay (NCI).
